Assay results from the supplement of paper PMC6805474.

Key:
[1] = system: Schistosoma mansoni schistosomula (LE); assay: XTT viability relative to DMSO control; higher = more viable (less active); conditions: 72 h; 10 µM
Protocol: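 XTT/PMS was then added for a further 24 h (72 h total) and A450 was read. % viability = (sample - heat-killed control)/(DMSO control - heat-killed control) x 100, from duplicate wells in two independent experiments.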

[2] = system: Schistosoma mansoni schistosomula (NMRI); assay: phenotypic severity score (0-4); higher = more antischistosomal effect, active = 2 or more; conditions: 10 µM
[3] = system: Schistosoma mansoni schistosomula (Liberian); assay: drug effect (1 - score/DMSO control score) (fraction); higher = more antischistosomal effect, active = 0.5 or more; extreme values may be limits of the assay; conditions: 10 µM
Summary of the method: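 Drug effect was calculated by comparing the mean score of the test wells with the mean score of the DMSO wells, and any negative value was set to zero. Duplicate wells of 50 Liberian-strain S. mansoni schistosomula, mechanically transformed from cercariae and pre-incubated at least 12 h, received 10 µM compound in Medium 199 with 5% FCS at 37 °C, 5% CO2, with 0.1% DMSO in the comparison wells. Visual scoring at 10× took place at 24, 48 and 72 h on a quarter-point scale from 3 (normal) to 0 (dead), and a plate counted only if its DMSO wells averaged at least 2.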
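For phenotypic severity score (0-4) in this document: visual microscopic scoring of shape, motility and density changes versus 0.5% DMSO solvent controls, one point per descriptor, degeneracy or death scored 4, mean of duplicate wells.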

SMILES	XTT viability [1]	phenotypic severity score ([2]; 24 h)	phenotypic severity score ([2]; 48 h)	phenotypic severity score ([2]; 72 h)	drug effect ([3]; 24 h)	drug effect ([3]; 48 h)	drug effect ([3]; 72 h)
CS(=O)(=O)N1CCC(Cn2nc(Cc3cccc4ccccc34)c3c(N)ncnc32)CC1	122%	0 (inactive)	0 (inactive)	0 (inactive)	0.1 (inactive)	0.568 (active)	0.636 (active)
c1cc(C2=NCCN2)cc(-c2cc(-c3ccc(C4=NCCN4)cc3)no2)c1	115%	0 (inactive)	0 (inactive)	0 (inactive)	0.1 (inactive)	0.111 (inactive)	0.125 (inactive)
Cc1ncc(-c2ccnc(Nc3ccc(S(C)(=O)=O)cc3)n2)n1C(C)C	66.9%	0 (inactive)	0 (inactive)	0 (inactive)	0.15 (inactive)	0.135 (inactive)	0.167 (inactive)
CC(C)(C)n1nc(Cc2cccc3ccccc23)c2c(N)ncnc21	85.5%	0 (inactive)	0 (inactive)	0 (inactive)	0.15 (inactive)	0.222 (inactive)	0.625 (active)
COc1ccc(Nc2ccccc2NC(=O)c2ccc(O)nc2)cc1	176%	0 (inactive)	0 (inactive)	0 (inactive)	0.182 (inactive)	0.45 (inactive)	0.4 (inactive)
c1ccc(Oc2ccc(-c3cc(N4CCOCC4)[nH]n3)cc2)cc1	112%	0 (inactive)	0 (inactive)	0 (inactive)	0.15 (inactive)	0.297 (inactive)	0.152 (inactive)
Cc1nn(C)cc1C(C)Nc1nncc(-c2ccc(C(F)(F)F)cc2)n1 (configuration not stated)	77.5%	0 (inactive)	0 (inactive)	0 (inactive)	0.136 (inactive)	0.1 (inactive)	0.105 (inactive)
O=C(c1ccco1)N(CCCn1ccnc1)c1nc2c(Cl)cccc2s1	46.4%	0 (inactive)	0 (inactive)	0 (inactive)	0.0909 (inactive)	0.4 (inactive)	0.4 (inactive)
CS(=O)(=O)N1CCC(CCn2nc(Cc3cccc4ccccc34)c3c(N)ncnc32)CC1	90.7%	0 (inactive)	0 (inactive)	0 (inactive)	0.273 (inactive)	0.45 (inactive)	0.509 (active)
CC(=O)Nc1ccc(-c2noc(CC3CCCN(Cc4cccc(F)c4C)C3)n2)cc1 (configuration not stated)	117%	0 (inactive)	0 (inactive)	0 (inactive)	0.1 (inactive)	0.0556 (inactive)	0.188 (inactive)
CC(C)(C)OC(=O)N1CCN(c2cc(-c3ccc(Oc4ccccc4)cc3)n[nH]2)CC1	66.1%	0 (inactive)	0 (inactive)	0 (inactive)	0.0526 (inactive)	0.167 (inactive)	0.25 (inactive)
COc1cc(CN2CCC3(C=Cc4ccccc43)CC2)cc2c1OCO2	73.9%	1 (inactive)	1 (inactive)	0 (inactive)	0.1 (inactive)	0.135 (inactive)	0.273 (inactive)
O=C(Nc1ccc(F)c(-c2nc3cc(-c4ccccc4)cnc3[nH]2)c1)N1CCCC1	111%	0 (inactive)	4 (active)	4 (active)	0.676 (active)	0.667 (active)	0.875 (active)
C[C@H]1c2cccc(O)c2C(=O)C2=C(O)[C@]3(O)C(=O)C(C(N)=O)=C(O)[C@@H](N(C)C)[C@@H]3[C@@H](O)[C@@H]21	165%	0 (inactive)	0 (inactive)	0 (inactive)	0.2 (inactive)	0.297 (inactive)	0.222 (inactive)
N=C(N)Nc1ccc(-c2ccc(-c3ccc(N=C(N)N)c(Cl)c3)o2)cc1Cl	89.7%	0 (inactive)	0 (inactive)	0 (inactive)	< 0 (inactive)	< 0 (inactive)	0.0625 (inactive)
COc1cc(C2=NCCN2)ccc1-n1cc(-c2cccc(C3=NCCN3)c2)nn1	77.2%	1 (inactive)	0 (inactive)	0 (inactive)	0.243 (inactive)	0.278 (inactive)	0.5 (active)
CC(C)(C)C1CCC(CC2=C(O)C(=O)c3ccccc3C2=O)CC1 (configuration not stated)	71.7%	3 (active)	2 (active)	2 (active)	0.2 (inactive)	0.189 (inactive)	0.278 (inactive)
CC(C)NCC(=O)Nc1cccc(C(=O)Nc2cccc(C(F)(F)F)c2)c1	86.7%	0 (inactive)	0 (inactive)	0 (inactive)	0.2 (inactive)	0.167 (inactive)	0.375 (inactive)
O=C(C(Cc1c[nH]c2ccccc12)NS(=O)(=O)c1ccc(Cl)cc1)N1CCCCC1 (configuration not stated)	96.4%	0 (inactive)	0 (inactive)	0 (inactive)	0.05 (inactive)	0.0811 (inactive)	0.111 (inactive)
Cc1cc(C(=O)Nc2cnn(Cc3ccc(Cl)cc3Cl)c2)no1	91.7%	0 (inactive)	0 (inactive)	0 (inactive)	0.182 (inactive)	0.1 (inactive)	0.127 (inactive)
CN1CCN(c2nccc3[nH]c(-c4cccc(F)c4)cc23)CC1	66.3%	0 (inactive)	2 (active)	4 (active)	0.0909 (inactive)	0.1 (inactive)	0.158 (inactive)

SMILES	XTT viability [1]	phenotypic severity score ([2]; 24 h)	phenotypic severity score ([2]; 48 h)	phenotypic severity score ([2]; 72 h)	drug effect ([3]; 24 h)	drug effect ([3]; 48 h)	drug effect ([3]; 72 h)
COc1cccc(-n2nnnc2S(C)(=O)=O)c1	-0.214%	4 (active)	4 (active)	4 (active)	1 (active)	1 (active)	1 (active)
COc1cc(Br)cc2cc(C(=O)Nc3cccc(C(F)(F)F)c3)c(=O)oc12	90.6%	0 (inactive)	0 (inactive)	0 (inactive)	0.1 (inactive)	0.0556 (inactive)	0.0556 (inactive)
CC1=Nc2ccc(Cl)cc2C(c2ccccc2)N1CCNC(=O)CN(C)C (configuration not stated)	113%	0 (inactive)	0 (inactive)	0 (inactive)	0.35 (inactive)	0.333 (inactive)	0.375 (inactive)
CN1CCN(S(=O)(=O)c2ccc(-c3ccc4c(Nc5ncc(Cl)cn5)ccnc4c3)cc2)CC1	32.4%	2 (active)	4 (active)	4 (active)	0.6 (active)	0.611 (active)	0.625 (active)
Cn1ccnc1CNCCS(=O)(=O)c1cccc(Nc2ccc(-c3cccc(F)c3)cn2)c1	114%	0 (inactive)	0 (inactive)	0 (inactive)	0.1 (inactive)	0.0556 (inactive)	0.125 (inactive)
NCCC(O)C(=O)N[C@@H]1C[C@H](N)[C@@H](OC2O[C@H](CN)[C@@H](O)[C@H](O)[C@H]2O)[C@H](O)C1OC1O[C@H](CO)[C@@H](O)[C@H](N)[C@H]1O (some centres not stated)	93.8%	0 (inactive)	0 (inactive)	0 (inactive)	< 0 (inactive)	0.0625 (inactive)	< 0 (inactive)
COc1ccc(C2=NN(C3CCCCCC3)C(=O)C2(C)C)cc1OCCCCOc1ccc(-c2nn[nH]n2)cc1	3.51%	1 (inactive)	0 (inactive)	0 (inactive)	0.182 (inactive)	0.2 (inactive)	0.127 (inactive)
O=C(C1CCN(c2nnnn2-c2ccccc2)CC1)N1CCc2ccccc2C1	117%	0 (inactive)	0 (inactive)	0 (inactive)	0.135 (inactive)	0.111 (inactive)	0.25 (inactive)
COc1cccn2c(C(=O)N3CCCCC3)c(C(F)(F)F)nc12	95.7%	0 (inactive)	0 (inactive)	0 (inactive)	0.182 (inactive)	0.2 (inactive)	0.127 (inactive)
CO[C@@H](C(=O)N1Cc2[nH]nc(NC(=O)c3ccc(N4CCN(C)CC4)cc3)c2C1)c1ccccc1	97.4%	0 (inactive)	0 (inactive)	0 (inactive)	0.15 (inactive)	0.243 (inactive)	0.278 (inactive)
CN1CCN(c2nccc3nc(-c4ccc(F)c(F)c4)[nH]c23)CC1	110%	0 (inactive)	0 (inactive)	0 (inactive)	< 0 (inactive)	0.1 (inactive)	0.167 (inactive)
Cc1ccc2nc(Cl)c(CNCc3cccs3)cc2c1	83.2%	0 (inactive)	0 (inactive)	0 (inactive)	0.182 (inactive)	0.2 (inactive)	0.0727 (inactive)
CCOC(=O)c1noc(N)c1-c1ccccc1	94.1%	0 (inactive)	0 (inactive)	0 (inactive)	0.05 (inactive)	0.0811 (inactive)	0.0909 (inactive)
CC(C)(C(=O)Nc1ccc(F)cc1)n1cc(-c2ccccc2F)cn1	128%	0 (inactive)	0 (inactive)	0 (inactive)	0.135 (inactive)	0.111 (inactive)	< 0 (inactive)
CNCCC(Oc1ccc(C(F)(F)F)cc1)c1ccccc1 (configuration not stated)	20.4%	0 (inactive)	0 (inactive)	0 (inactive)	0.05 (inactive)	0.0811 (inactive)	0.333 (inactive)
CC(C)(C)CN1C(=O)C(c2ccccc2)(c2ccccc2)N=C1N	88.6%	0 (inactive)	0 (inactive)	0 (inactive)	0.1 (inactive)	0.135 (inactive)	0.273 (inactive)
CC(C)C(C(=O)Nc1ccc(S(=O)(=O)N(C)C)cc1)c1ccc(Cl)cc1 (configuration not stated)	29.5%	2 (active)	4 (active)	4 (active)	0.955 (active)	0.85 (active)	1 (active)
CCn1cnc2c(Nc3cc(F)cc(F)c3)nc(C#N)nc21	97.7%	4 (active)	4 (active)	4 (active)	0.351 (inactive)	0.889 (active)	0.75 (active)
CN1CCC(NCc2cccc(-c3ccc(S(=O)(=O)NCc4ccccc4)cc3)c2)CC1	19.2%	0 (inactive)	2 (active)	4 (active)	0.6 (active)	0.784 (active)	0.939 (active)
Cc1ccccc1CN1CCC(O)(c2ccc(Cl)c(C(F)(F)F)c2)CC1	71.1%	2 (active)	0 (inactive)	1 (inactive)	0.1 (inactive)	0.0556 (inactive)	0.188 (inactive)
